BoNT F protease = BoNT/F light chain protease inhibitors, primary screen, biochemical, flow cytometry, MLPCN library. Botulinum neurotoxin type F light chain protease (Clostridium botulinum). Multiplex microsphere protease cleavage assay. inhibition, % at 10 µM. hit rate 0.22% among 360,000; in the data active = inhibition above about 35%, passing the limit was not always enough; inconclusive = no clear call, values can overlap the other calls
Autofluor counter = compound fluorescence in toxin protease inhibitor counterscreen; compound autofluorescence counterscreen, microsphere flow cytometry; stronger effect = higher value; fluorescence intensity (concentration not given with the values); hit rate 3.1% among 360,000; in the data active = fluorescence intensity above about 16000; inconclusive = no clear call, values can overlap the other calls
Anthrax LF inh2 = Bacillus anthracis LF protease inhibitors, primary screen, biochemical, multiplex microsphere, MLPCN library. hit rate 0.12% among 360,000. inhibition, % at 10 µM. AID 588501, 2011. multiplex microsphere protease cleavage assay
BoNT-A LC inh2 = BoNT/A light chain protease inhibitors, primary screen, biochemical, flow cytometry, MLPCN library; Botulinum neurotoxin type A light chain protease (Clostridium botulinum A str. ATCC 3502); multiplex microsphere protease substrate cleavage; inhibition, % at 10 µM; hit rate 0.17% among 360,000; AID 588499, 2011
MazEF act = activators of E. coli MazEF toxin-antitoxin RNase, primary screen, biochemical, fluorescence, uHTS. Endoribonuclease toxin MazF (Escherichia coli (strain K12)), P0AE70. FAM/BHQ RNA-DNA oligo cleavage fluorescence, 5 h. activation, % at 20 µM. hit rate 0.32% among 350,000; in the data active = activation above about 50%
Target sequence (P0AE70 whole entry, looked up): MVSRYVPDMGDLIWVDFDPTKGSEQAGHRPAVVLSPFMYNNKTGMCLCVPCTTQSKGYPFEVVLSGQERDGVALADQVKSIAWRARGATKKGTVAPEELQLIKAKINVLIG
PfHsp40 yeast = rescue of yeast from PfHsp40 toxicity, primary screen, S. cerevisiae, ATP luminescence. S. cerevisiae expressing PfHsp40, growth rescue. hit rate 0.68% among 340,000. growth rescue, % at 12.5 µM; in the data active = growth rescue above about 28%, passing the limit was not always enough; inconclusive = no clear call, values can overlap the other calls;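 note: yeast W303a lacking pdr1 and pdr3 grown in galactose medium; growth measured after three days at 30 °C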
Numbers stand for hits. This is a sample that favours compounds with a hit; in the whole collection about 4.3% have one here. Cut-off read from the data, not from the text of the source, unless noted: active = inhibition above about 30%; inconclusive = no clear call, values can overlap the other calls; inactive = below that.

Results for COCCOc1ccc(C(F)(F)F)cc1NC(=O)c1ccccc1 ?
BoNT F protease: inactive; Autofluor counter: inactive; Anthrax LF inh2: inactive; BoNT-A LC inh2: inactive; MazEF act: inactive; PfHsp40 yeast: inactive

How did CC(C)(C)c1cc(C(c2cccnc2)N2CCN(CCO)CC2)cc(C(C)(C)C)c1O (stereo unspecified) do in these assays?
BoNT F protease: inactive; Autofluor counter: inactive; Anthrax LF inh2: inactive; BoNT-A LC inh2: inactive; MazEF act: inactive; PfHsp40 yeast: 30.0

How did COc1ccc(OC)c(/C=C/c2nc3ccccc3[nH]c2=O)c1 do in these assays?
BoNT F protease: inconclusive; Autofluor counter: inactive; Anthrax LF inh2: inconclusive; BoNT-A LC inh2: inconclusive; MazEF act: 240; PfHsp40 yeast: inactive

What do the screens show for `CSc1ccc(/C=C(/NC(=O)c2ccco2)C(=O)N2CCOCC2)cc1`?
BoNT F protease: inactive; Autofluor counter: inactive; Anthrax LF inh2: inactive; BoNT-A LC inh2: inactive; MazEF act: inactive; PfHsp40 yeast: inactive

What do the screens show for `O=C(COc1ccccc1)NCC(=O)N1CCCC1`?
BoNT F protease: inactive; Autofluor counter: inactive; Anthrax LF inh2: inactive; BoNT-A LC inh2: inactive; MazEF act: inactive; PfHsp40 yeast: inactive

What do the screens show for `COc1cc(CN2CCc3c([nH]c4ccccc34)C2)cc(OC)c1`?
BoNT F protease: inactive; Autofluor counter: 18016; Anthrax LF inh2: inactive; BoNT-A LC inh2: inactive; MazEF act: inactive; PfHsp40 yeast: inactive

Results for O=C(CCCC(=O)OCC(Cl)=C(Cl)Cl)Nc1ccc(F)cc1 ?
BoNT F protease: inactive; Autofluor counter: inactive; Anthrax LF inh2: inactive; BoNT-A LC inh2: inactive; MazEF act: inactive; PfHsp40 yeast: inactive

What do the screens show for `CCN(CC)C(=O)C1CCCN(Cc2ccc(OC)c(C)c2)C1` (stereo unspecified)?
BoNT F protease: inactive; Autofluor counter: 16141; Anthrax LF inh2: inactive; BoNT-A LC inh2: inactive; MazEF act: inactive; PfHsp40 yeast: inactive

Results for O=C(COc1ccccc1Cl)Nc1ccc(S(=O)(=O)Nc2ccccn2)cc1 ?
BoNT F protease: inactive; Autofluor counter: inactive; Anthrax LF inh2: inactive; BoNT-A LC inh2: inactive; MazEF act: inactive; PfHsp40 yeast: inactive

What do the screens show for `Cc1cccc2cc(C(c3nnnn3Cc3ccccc3)N3CCCc4ccccc43)c(=O)[nH]c12` (stereo unspecified)?
BoNT F protease: inactive; Autofluor counter: 23808; Anthrax LF inh2: inactive; BoNT-A LC inh2: inconclusive; MazEF act: inactive; PfHsp40 yeast: inactive

Results for Cc1ccc(NC(=O)CC2S/C(=N/N=C/c3ccco3)NC2=O)cc1Cl (stereo unspecified) ?
BoNT F protease: inactive; Autofluor counter: inactive; Anthrax LF inh2: inactive; BoNT-A LC inh2: inactive; MazEF act: inactive; PfHsp40 yeast: inactive

Results for CC(OC(=O)CSc1ccc([N+](=O)[O-])cc1)C(=O)NCc1ccccc1 (stereo unspecified) ?
BoNT F protease: inactive; Autofluor counter: inactive; Anthrax LF inh2: inactive; BoNT-A LC inh2: inactive; MazEF act: inactive; PfHsp40 yeast: inactive

How did CNc1sc(C(=O)c2cccs2)c(N)c1-c1nc2ccccc2s1 do in these assays?
BoNT F protease: inactive; Autofluor counter: inactive; Anthrax LF inh2: inactive; BoNT-A LC inh2: inactive; MazEF act: inactive; PfHsp40 yeast: inactive

What do the screens show for `Cc1c(OCC(=O)NCc2cccnc2)ccc2c3c(c(=O)oc12)CCCC3`?
BoNT F protease: inactive; Autofluor counter: inactive; Anthrax LF inh2: inactive; BoNT-A LC inh2: inactive; MazEF act: inactive; PfHsp40 yeast: inactive

Results for CC1CCCCC1NC(=O)C(C)N1C(=O)c2ccccc2C1=O (stereo unspecified) ?
BoNT F protease: inactive; Autofluor counter: inactive; Anthrax LF inh2: inactive; BoNT-A LC inh2: inactive; MazEF act: inactive; PfHsp40 yeast: inactive

Results for CC1=C(C(=O)OCC2CCCO2)C(c2cccc(C(F)(F)F)c2)C2=C(CC(c3ccco3)CC2=O)N1 (stereo unspecified) ?
BoNT F protease: inactive; Autofluor counter: 21820; Anthrax LF inh2: inactive; BoNT-A LC inh2: inactive; MazEF act: inactive; PfHsp40 yeast: inactive

What do the screens show for `Nc1nc(SCc2ccc(Cl)cc2Cl)n[nH]1`?
BoNT F protease: inactive; Autofluor counter: inactive; Anthrax LF inh2: inactive; BoNT-A LC inh2: inactive; MazEF act: inactive; PfHsp40 yeast: inactive

What do the screens show for `O=c1[nH]c(-c2ccccn2)nc2sc(-c3ccccc3)cc12`?
BoNT F protease: inactive; Autofluor counter: inactive; Anthrax LF inh2: inactive; BoNT-A LC inh2: inactive; MazEF act: inactive; PfHsp40 yeast: 177

How did CCC(CC)C(=O)Nc1ccc(Sc2ccc([N+](=O)[O-])cc2)cc1 do in these assays?
BoNT F protease: inactive; Autofluor counter: 19877; Anthrax LF inh2: inactive; BoNT-A LC inh2: inactive; MazEF act: inactive; PfHsp40 yeast: inactive

Results for Cc1nn(Cc2ccccc2)c(C)c1NC(=O)c1cc(-c2cccs2)on1 ?
BoNT F protease: inactive; Autofluor counter: 16449; Anthrax LF inh2: inactive; BoNT-A LC inh2: inactive; MazEF act: inactive; PfHsp40 yeast: inactive

Results for Cc1cccc(NS(=O)(=O)c2ccc(C)c(C(=O)NCC(c3cccs3)N3CCOCC3)c2)c1 (stereo unspecified) ?
BoNT F protease: inactive; Autofluor counter: inactive; Anthrax LF inh2: inactive; BoNT-A LC inh2: inactive; MazEF act: inactive; PfHsp40 yeast: inactive

How did CCCCCC(=O)Nc1c(-c2ccc(OC)cc2)c(=O)c2ccccc2n1C do in these assays?
BoNT F protease: inactive; Autofluor counter: 21066; Anthrax LF inh2: inactive; BoNT-A LC inh2: inactive; MazEF act: inactive; PfHsp40 yeast: inactive

Results for Cn1ncc(N=Cc2c(O)ccc3ccccc23)c1C(=O)Nc1cccc(Cl)c1 ?
BoNT F protease: inactive; Autofluor counter: inactive; Anthrax LF inh2: inactive; BoNT-A LC inh2: inactive; MazEF act: 360.2; PfHsp40 yeast: inactive

Results for O=c1cc(-c2ccccc2)oc2cc(O)ccc12 ?
BoNT F protease: inactive; Autofluor counter: inactive; Anthrax LF inh2: inactive; BoNT-A LC inh2: inactive; MazEF act: inactive; PfHsp40 yeast: inactive

How did Cc1ccccc1S(=O)(=O)NC(=O)C1(C)CCN1C(=O)C1CCCCC1 (stereo unspecified) do in these assays?
BoNT F protease: inactive; Autofluor counter: inactive; Anthrax LF inh2: inactive; BoNT-A LC inh2: inactive

How did O=C(CCc1ccccc1)N=C1SC2CS(=O)(=O)CC2N1c1cccc(F)c1 (stereo unspecified) do in these assays?
BoNT F protease: inactive; Autofluor counter: inactive; Anthrax LF inh2: inactive; BoNT-A LC inh2: inactive; MazEF act: inactive; PfHsp40 yeast: inactive

Results for CN(C)c1ccc2c(c1)OC(N)=C(C#N)C2c1cccc(F)c1 (stereo unspecified) ?
BoNT F protease: inactive; Autofluor counter: inactive; Anthrax LF inh2: inactive; BoNT-A LC inh2: inactive; MazEF act: 51.6; PfHsp40 yeast: inactive

How did O=C(N/N=C\c1c(O)ccc2ccccc12)c1cncc(Br)c1 do in these assays?
BoNT F protease: inactive; Autofluor counter: inactive; Anthrax LF inh2: inactive; BoNT-A LC inh2: 42; MazEF act: inactive; PfHsp40 yeast: inactive

What do the screens show for `COC(=O)NNC(=O)COc1ccc(Br)c(C)c1`?
BoNT F protease: inactive; Autofluor counter: inactive; Anthrax LF inh2: inactive; BoNT-A LC inh2: inactive; MazEF act: inactive; PfHsp40 yeast: inactive

Results for O=C(CN1CCNCC1)NCCSc1ccc(Cl)cc1 ?
BoNT F protease: inactive; Autofluor counter: inactive; Anthrax LF inh2: inactive; BoNT-A LC inh2: inactive; MazEF act: inactive; PfHsp40 yeast: inactive
